# Bioassay records deposited in PubChem by several laboratories.
# dFosB activator – activators of mouse delta FosB homodimer; P13346; purified delta FosB, TAMRA-CDK5 oligo fluorescence polarization; percent of positive-control signal above neutral wells; activation, % at 25 µM; actives 0.99% (n = 340,000); AID 493131;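 active = mean activation above about 17%, with every replicate also reaching it, limit read from the data, passing the limit was not always enough; inconclusive = only one of the two conditions met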
# Target sequence (P13346 whole entry, looked up): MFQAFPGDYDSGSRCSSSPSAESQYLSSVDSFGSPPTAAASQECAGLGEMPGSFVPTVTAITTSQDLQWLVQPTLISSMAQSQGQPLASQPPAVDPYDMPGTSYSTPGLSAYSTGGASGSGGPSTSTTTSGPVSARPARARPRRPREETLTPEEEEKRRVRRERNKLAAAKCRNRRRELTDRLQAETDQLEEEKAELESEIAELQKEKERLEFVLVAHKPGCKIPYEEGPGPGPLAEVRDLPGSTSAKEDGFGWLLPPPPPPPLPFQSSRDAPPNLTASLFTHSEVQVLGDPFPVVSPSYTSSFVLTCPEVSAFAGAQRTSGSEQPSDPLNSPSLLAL
# HSF1 inh – HSF1 inhibition; NIH3T3-HGL HSE-luciferase, MG132-induced, luminescence 8 h; hits give low values; activity change, negative = inhibition, % at 7.5 µM (by protocol); actives 0.77% (n = 300,000); AID 2098;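 active = more than half of replicate wells show activity change below -50%, luminescence cut by over half; inconclusive = some wells, but at most half, below -50%; inactive = no replicate well below -50%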;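 also: luciferase reports HSF-1 transcriptional activity via heat shock element; 0% = median of DMSO wells and -100% = zero luminescence signal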
# HSF1 activator – increases HSF-1 driven luciferase reporter signal; NIH3T3-HGL HSF-1 luciferase reporter, MG132, 8 h; 100% = twice DMSO control signal; activation, % at 9 µM; actives 1.7% (n = 300,000); AID 504408;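 active = mean replicate activation of at least 50% with a set share of replicates each reaching 50%; inconclusive = only one of those two conditions met; inactive = mean below 50% and too few replicates reaching it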;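 also: 0% = median of the neutral control wells and 100% = twice that signal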
# MPTP block – inhibitors of mitochondrial permeability transition pore; isolated mouse mitochondria, Ca2+ swelling absorbance, 30 min; inhibition, % at 10 µM; actives 1.4% (n = 360,000); AID 602449;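 active = inhibition of 50% or more, scaled per plate between neutral and stimulator controls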;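 also: 0% = DMSO wells given calcium and 100% = 1 mM EGTA wells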
# Platelet DG rel – modulates dense granule release in human platelets. human platelet-rich plasma, SFLLRN dense granule ATP release, luminescence. inhibition, %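 (compounds screened at 7.5 µM in platelet-rich plasma)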. actives 0.22% (n = 300,000). AID 1663;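 active = mean replicate score, as percent of positive control, at or above 50; inconclusive = mean below 50 but at least one replicate at or above 50; inactive = mean and every replicate below 50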
# HSP90 inh – inhibitors of HSP90 luciferase refolding in rabbit reticulocyte lysate. luciferase refolding luminescence, 3 h. inhibition, % at 5.6 µM. actives 0.91% (n = 290,000);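 active = inhibition above the screen-wide mean plus 3 SD, computed separately per campaign, cut at about 16% in these data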;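 also: 0% = DMSO wells and 100% = 60 µM geldanamycin wells; inhibitors lower the luminescence because luciferase stays unfolded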
# An asterisk follows results filed as active; ? = inconclusive; . = not tested or not shown. An excerpt weighted towards active compounds, which were near 4.9% of everything screened.
SMILES,dFosB activator,HSF1 inh,HSF1 activator,MPTP block,Platelet DG rel,HSP90 inh
Cc1cccc(N2C(=O)CC(NNc3nc4ccccc4s3)C2=O)c1 (stereo not given),-2,49,109*,0,2,3
O=C1C2C3C=CC(C4CC34)C2C(=O)N1/N=C/c1cccs1 (stereo not given),-5,-3,7,-1,-5,0
COc1ccc2c(COC(=O)CCS(=O)(=O)c3ccccc3)cc(=O)oc2c1,-3,2,-22,1,19,0
Cc1ccc2cc(NC(=O)CC(CC(=O)O)c3ccccc3)ccc2n1 (stereo not given),-2,3,-5,0,2,-7
O=C(Nc1ccc(N2CCCCC2)cc1)c1ccc([N+](=O)[O-])o1,-9,67,91*,1,24,5
Oc1ccc(-c2csc(Nc3ncccn3)n2)cc1,-10,44,60*,0,11,4
COc1cc(/C=C2/NC(=O)N(CC(=O)Nc3ccc(C)cc3)C2=O)ccc1Oc1ccc([N+](=O)[O-])cn1,18*,0,-7,4,3,-2
CC1(C(=O)NCc2ccco2)Cc2c(-c3cccc(C(F)(F)F)c3)ccnc2O1 (stereo not given),.,.,.,0,.,.
Cc1nc(NC(=O)c2csc3ccccc23)sc1C,-5,31,61*,1,2,4
CCN(CC)C(=O)Cn1cc(S(=O)(=O)CC(=O)NCc2ccccc2)c2ccccc21,-5,5,19,2,5,6
Cc1cc(NC(=O)c2ccc(Cl)cc2)no1,-3,13,38,0,-5,-1
Cn1c(SCc2ccc(C#N)cc2Cl)nc2ccccc21,-8,74,93*,2,4,5
CCC(=O)Nc1ccc2c(c1)ncn2-c1ccc(C)cc1,-6,26,53*,0,10,-4
CCc1cccc(OCC(=O)Nc2ccc(S(=O)(=O)Nc3onc(C)c3C)cc2)c1,-4,-79*,-82,-1,17,-3
CCC(=O)NC(=S)Nc1ccc(NC(=O)COc2ccc(Cl)c(C)c2)cc1,-13,45,79*,0,0,-5
CN1CCc2c(sc(NC(=O)c3cc4cc([N+](=O)[O-])ccc4s3)c2C(N)=O)C1,.,2,1,.,6,-8
COc1ccccc1NC(=O)CSc1n[nH]c(Cc2ccccc2)n1,6,-1,3,1,4,-3
COc1cccc(NC(=O)CN2C(=O)COc3ccc(S(=O)(=O)N4CCC(C)CC4)cc32)c1,-2,53,86*,0,-6,0
Cc1ccc(Nc2c(-c3ccc(C)o3)nc3ncccn23)cc1,-9,3,-15,1,4,-1
CC(=O)Nc1ccc(S(=O)(=O)CC(=O)CS(=O)(=O)c2ccc(NC(C)=O)cc2)cc1,.,.,.,0,.,.
c1ccc(OCCSc2nnnn2-c2ccccc2)cc1,5,46,69*,-2,-3,4
Cc1ccc2[nH]c3c(c2c1)CN(C(C)C)CC3,-7,-3,-17,2,-2,16*
COCCNC(=O)c1noc2c1CCc1cc(OC)ccc1-2,-7,47,77*,1,-17,3
Cc1c(-c2nc(N)nc(Nc3ccccc3F)n2)oc2ccccc12,-10,.,.,-1,-13,0
Cc1ccc(-c2cn(S(=O)(=O)c3ccc(C)cc3)nc2N)cc1,2,26,70*,1,4,-4
SMILES,dFosB activator,HSF1 inh,HSF1 activator,MPTP block,Platelet DG rel,HSP90 inh
CCOc1cc(NC(=O)C(C)C)c(OCC)cc1NC(=O)Nc1ccccc1,-6,-8,-12,2,3,-5
Cc1nc(/C(N)=N/OC(=O)Cc2ccccc2)no1,-3,19,57*,-1,1,-1
COCCNc1c2c(nc3ccccc13)CCC2,-9,-18,-31,0,10,2
Cc1ccc(C)c(OCc2cc(C(=O)N3CCN(c4ccccc4)CC3)no2)c1,-5,38,56*,-2,-3,3
COc1ccc(-c2nnn(Cc3ccccc3F)n2)cc1,-5,23,35,0,-2,-2
CCCCS/C(N)=N/N=C/c1ccccc1O,0,26,87*,-1,2,-7
CCC(=O)N1CCN(c2ccc(NC(=O)c3ccc([N+](=O)[O-])o3)cc2)CC1,-6,-76*,-80,1,5,5
CC(C)c1ccc(N(C(=O)C(F)(F)F)C(C(=O)NC2CCCCC2)c2ccncc2)cc1 (stereo not given),1,-1,-8,2,6,2
COc1ccc(-c2cc3ccccc3nc2N)cc1OC,-6,8,15,-1,8,0
CCCNC(=O)C[C@H]1CC[C@@H]2[C@H](COC[C@@H](O)CN2C(=O)c2ccccn2)O1,.,.,.,0,.,.
COc1ccc(-c2c(C)nn3c(Cl)c(C)c(C)nc23)cc1,4,29,60*,1,-5,0
Oc1cc(CNC2CCCCC2)c(O)cc1CNC1CCCCC1,-14,.,.,0,.,.
CC(=O)C1=C(C)NC(SCC(=O)c2ccccc2)=C(C#N)C1c1ccco1 (stereo not given),.,55,77*,.,-1,3
CN=CC1=C(O)c2ccccc2C1=O,-12,0,-9,-2,0,1
Cn1cnc(S(=O)(=O)N2CCCCC2c2cc(C(=O)Nc3ccc(F)c(Cl)c3)no2)c1 (stereo not given),.,.,.,1,.,.
Cc1ccc(O)c(-c2cc(C(=O)Nc3cccnc3)[nH]n2)c1,6,-8,-26,4,10,1
Cc1onc(-c2c(Cl)cccc2Cl)c1COC(=O)c1ccc(Cl)cc1,-5,4,9,0,-15,3
CC(C)(CO)NCc1ccccc1OCC(=O)Nc1ccccc1,-1,12,19,0,9,-1
Cn1c(=O)c2c(nc(SCCN3CCOCC3)n2Cc2ccccc2Cl)n(C)c1=O,-3,-1,-11,-1,63*,1
CO[C@@]12[C@@H]3N[C@@H]3CN1C1=C(C(=O)C(N)=C(C)C1=O)[C@@H]2COC(N)=O,1,.,.,-1,.,.
CS(=O)(=O)c1sc(C#N)c2c1C(=O)CC(c1ccccc1)C2 (stereo not given),-12,72,89*,1,0,0
CC(=O)N1N=C(c2ccccc2)CC1c1ccccc1[N+](=O)[O-] (stereo not given),-5,76,109*,1,-4,2
